Screening data from PubChem BioAssay.
TMEM16A act: activates or potentiates the mouse TMEM16A chloride channel. 340,000 compounds, 0.3% hits. AID 623877. B-score at 10 µM. Q8BHY3. HEK293 TMEM16A/YFP-H148Q/I152L, iodide quench fluorescence; hits give low values;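 active = fluorescence-ratio B-score plate-corrected deviation score at least 3 library SD below zero, with starting fluorescence score within 5 deviations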;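 also: channel opened by trigger with iodide after compound preincubation; score built on the fluorescence ratio of max minus min over baseline; more negative score means more quench and so TMEM16A activation or potentiation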
ANO1 block: mouse TMEM16A channel inhibition, primary screen | HEK293 TMEM16A/YFP iodide influx fluorescence, ionomycin | normalized B-score (activity score, 25-100; higher = stronger inhibition) at 10 µM | 310,000 compounds, 1.2% hits | Q8BHY3;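 active = ratio plate-corrected score three or more library SD toward inhibition, starting fluorescence score within five deviations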;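 also: score derived from kinetic fluorescence span divided by baseline fluorescence per well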
CHT block: inhibitors of human choline transporter CHT; Q9GZV3; CHT-expressing cells, membrane potential dye, choline response; hits give low values; AID 488975; B-score at 10 µM; 310,000 compounds, 0.86% hits;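 active = B-score over 3 SD under the library average, and starting fluorescence ratio not unusually high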;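 also: choline stimulus applied at its EC90 after an EC20 pre-addition; B-score computed on integrated fluorescence ratio after choline addition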
Target sequence (Q9GZV3 whole entry, looked up): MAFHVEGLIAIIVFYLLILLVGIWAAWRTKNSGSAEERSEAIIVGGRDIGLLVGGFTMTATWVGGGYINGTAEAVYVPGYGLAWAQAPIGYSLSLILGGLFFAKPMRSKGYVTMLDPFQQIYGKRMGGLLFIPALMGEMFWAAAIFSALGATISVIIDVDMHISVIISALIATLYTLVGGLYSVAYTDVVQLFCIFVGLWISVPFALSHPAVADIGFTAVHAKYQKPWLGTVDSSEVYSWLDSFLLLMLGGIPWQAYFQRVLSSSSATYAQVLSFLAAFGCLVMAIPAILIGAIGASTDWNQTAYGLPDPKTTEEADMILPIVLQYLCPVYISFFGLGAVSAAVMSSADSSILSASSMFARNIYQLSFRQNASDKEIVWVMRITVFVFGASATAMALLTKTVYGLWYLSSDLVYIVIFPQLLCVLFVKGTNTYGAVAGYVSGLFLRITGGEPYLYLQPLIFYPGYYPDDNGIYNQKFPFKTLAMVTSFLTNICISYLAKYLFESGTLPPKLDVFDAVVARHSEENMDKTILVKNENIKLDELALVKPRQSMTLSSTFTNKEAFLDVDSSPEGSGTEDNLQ
CHT PAM: human CHT allosteric activation. 310,000 compounds, 0.49% hits. CHT-expressing cells, membrane potential dye, choline EC20; hits give high values; LV-AA mutant CHT in HEK293 cells. Q9GZV3. AID 488977. B-score at 10 µM;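 active = initial fluorescence not abnormally high and integrated response B-score, plate-corrected, over 3 SD above library mean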
The depositor's hits bear a star; i = inactive; x = no result given; ! = not confirmed by another sample. In the library only some 2.4% were active in any assay of this set; here they are far more common.

SMILES	TMEM16A act	ANO1 block	CHT block	CHT PAM
C/C(=N\N=C1\NC(=O)C(CC(=O)Nc2ccc(C)c(Cl)c2)S1)C(C)(C)C (stereo not given)	i	i	i	i
CC1CCN(Cc2c(C(=O)N/N=C/c3ccc(C(C)C)cc3)nnn2-c2nonc2N)CC1	i	i	i	6.4*
CCCOc1ccc(-c2c(C(=O)N/N=C/c3ccncc3)nnn2-c2nonc2N)cc1	-6.8*	i	i	i
CCCN(CCC)S(=O)(=O)c1ccc(C(=O)Nc2nnc(CSC)o2)cc1	i	i	i	i
O=C(c1ccc2ccccc2c1)C1CCCN(C(=O)c2noc3c2CCCC3)C1 (stereo not given)	i	25*	i	i
NC(=O)C[C@H](N)c1cn([C@@H](CC(N)=O)C(=O)N2CCNCC2)nn1	-10*	i	i	i
COc1ccccc1C(CCNCc1ccc(N(C)C)cc1)c1ccc(OC(C)C)cc1 (stereo not given)	i	i	i	8.7*
Cc1ccc(S(=O)(=O)Nc2cc(C(F)(F)F)ccc2N2CCOCC2)cc1	i	i	i	i
CN(C)CCSc1nc(N)c2c3c(sc2n1)CN(C)CC3	i	i	-8*	i
COc1cc(NC(=O)c2ccc(-c3cccc(F)c3)o2)ccc1NC(=O)c1ccccc1Cl	i	x	x	x
Cc1ccc(NC(=O)CN(C)C(=O)CSc2nc3ccccc3c(=O)n2Cc2ccco2)cc1	i	100*	i	i
Cc1cccc(NC(=O)CSCC(=O)OCc2ccccn2)c1	i	i	i	i
O=[N+]([O-])c1cccc(-c2n[nH]c(=S)n2-c2ccc(Br)cc2)c1	i	i	i	i
O=[N+]([O-])c1ccc(/C=N\NS(=O)(=O)c2ccc(F)cc2)o1	i	i	i	i
Cc1cc(C)cc(C(=O)NCC(=O)OCC(=O)Nc2ccc(C)cc2Br)c1	-4.6*	i	i	i
CCOC(=O)CN1C(=O)NC(C)(c2ccc(OC(F)F)cc2)C1=O (stereo not given)	i	25*	i	i
COC(=O)Cc1ccc(N(Cc2ccccc2F)S(=O)(=O)c2ccc(Cl)cc2)cc1	i	i	i	i
O=C(NCc1ccc(F)cc1)C1CCCN(c2nc3ccsc3c(=O)s2)C1 (stereo not given)	i	i	i	i
Cc1ccc(C2=NN3C(C(=O)c4ccccc4)Oc4ccccc4C3C2)cc1 (stereo not given)	i	i	i	i
CCN1C(Nc2ccccc2)=NC[C@@H]1CC(C)C	i	i	i	i
CCC(C)n1c(=N)c(C#N)cc2c(=O)n3ccccc3nc21 (stereo not given)	i	i	i	i
CC(C)N1CCC2(CC1)N=C(c1ccc3c(c1)OCO3)CC(c1cc(Cl)ccc1O)N2 (stereo not given)	i	i	-6.9*	i
Cc1cccc(N(C)S(=O)(=O)c2ccc(-c3cnc(C4CC4)o3)cc2)c1	i	i	i	7.3*
COc1ccc([N+](=O)[O-])cc1NC(=O)N(C)Cc1ccco1	i	i	i	i
COc1ccc(/C(O)=C2/C(=O)C(=O)N(c3ccccn3)C2c2ccc(C(C)C)cc2)cc1 (stereo not given)	i	x	x	x
SMILES	TMEM16A act	ANO1 block	CHT block	CHT PAM
Cc1cc(C)nc(NS(=O)(=O)c2ccc(N3C(=O)c4ccccc4C3=O)cc2)n1	i	i	i	i
CCOc1ccc(-c2nc(C#N)c(NCc3ccc4c(c3)OCO4)o2)cc1	i	i	i	i
COc1ccc(/C=C/C(=O)NCc2cn(C)nc2C)cc1COc1ccc(Cl)cc1Br	i	100*	i	i
O=S(=O)(C(=CNc1ccccc1)S(=O)(=O)c1ccccc1)c1ccccc1	i	i	i	i
COc1ccccc1NS(=O)(=O)c1cc(NC(=O)c2cc(=O)[nH]c3ccccc23)ccc1N1CCOCC1	i	i	i	i
CCn1cc(CNC(=O)CCSc2nc(-c3ccco3)cc(C(F)(F)F)n2)cn1	x	i	i	i
Cc1nn(-c2ccc(C(=O)N3CCN(S(=O)(=O)c4ccccc4C(F)(F)F)CC3)cc2)c(C)c1Cl	-5.8*	x	x	x
Cc1ccc(-n2ncc3c(SCc4cccnc4)ncnc32)c(C)c1	i	x	x	x
COc1cc(OC)c(C2=NOC(C(=O)O)C2)cc1Cl (stereo not given)	i	i	i	i
COc1ccc(C(C)=O)cc1COC(=O)c1cc(C)oc1C	-11*	i	i	i
CCN(CC(=O)NCCN1CCOCC1)S(=O)(=O)c1ccc(F)cc1	i	i	i	i
CCN(CC)CCCNc1nc(SC)nc2sc3c(c12)CCN(C)C3	x	i	i	7.1*
N#Cc1c(NC(=O)CCN2C(=O)c3ccccc3C2=O)oc(-c2ccccc2)c1-c1ccccc1	i	i	-5.9*	i
C#CCOCCOCCOCCNc1nc(N2CCN(C(=O)CCCCCCCCCCNC(=O)Cn3cc(CCCCCN)nn3)CC2)nc(N2CCN(C(=O)CCCCCCCCCCNC(=O)[C@H]([C@@H](C)CC)n3cc(CCCCN=C(N)N)nn3)CC2)n1	-21*	i	i	i
O=C1c2cccc(OCc3ccc(F)cc3)c2CCN1Cc1ccc(F)cc1	i	25*	i	i
O=C(N[C@H]1CCCCNC1=O)c1cc(COc2ccc(F)cc2F)on1	i	i	i	i
CC(O)(CS(=O)(=O)Cc1ccc(Cl)cc1)C(=O)Nc1cccc(C(F)(F)F)c1 (stereo not given)	i	i	i	i
O=C(CN1C(=O)NC2NC(=O)NC21)N/N=C/c1ccc(F)cc1 (stereo not given)	-7.5*	i	i	i
COc1cc(/C=C2/C(=O)NN(c3ccc(F)cc3)C2=O)cc(Cl)c1O	i	i	-4.9*	i
CCCCNc1nc2ccccc2nc1Cl	i	i	i	i
O=C1C2C(C(=O)N1/N=C/c1cc([N+](=O)[O-])c(O)cc1O)C1C=CC2C12CC2 (stereo not given)	i	i	i	i
C#CCOCCOCCOCCNc1nc(N2CCN(C(=O)CCCCCCCCCCNC(=O)[C@H]([C@@H](C)CC)n3cc(CCCCN=C(N)N)nn3)CC2)nc(N2CCN(C(=O)CCCCCCCCCCNC(=O)[C@H](CO)n3cc(CCCCCN)nn3)CC2)n1	-20*	100*	i	i
CC(C)=CC1C(C(=O)Nc2ccc(S(=O)(=O)N3CCOCC3)cc2)C1(C)C (stereo not given)	-4.9*	i	i	i
CN1CCN(CCCN2c3ccccc3Sc3ccc(Cl)cc32)CC1	i	25*!	i	i
CCOC(=O)C1CCCN(c2nc(C)nc3c2oc2ccccc23)C1 (stereo not given)	i	25*	i	i
CS(=O)c1nc(-c2ccc(Br)cc2)cc(-c2ccccc2)c1C#N (stereo not given)	i	100*	i	i
O=C(CCCn1c(=O)[nH]c2cc(Cl)ccc2c1=O)NC1CCCCCC1	i	25*	i	i
COc1cc(C(=O)Nc2ccc(S(=O)(=O)Nc3cc(C)nc(C)n3)cc2)cc(OC)c1OC	i	i	i	i
